Experimental findings from the supplement of paper PMC10338343 are described below.

Experiment [1] relates to MILI (PIWIL2) piRISC loaded with L1MC piRNA (26 nt). Nature of the experiment: pre-steady-state target cleavage rate (min^-1); guide: L1MC piRNA 5'p-UAACUAAAUACUAUGCAAGCUGUAGG; higher = faster piRNA-guided slicing of the target. Summed up:
(§1)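 In Cleave-'n-Seq, a transcribed, DNA-blocked target RNA library (0.1 nM) was combined with 1 nM active affinity-purified piRISC bearing one synthetic guide, with or without 500 nM GTSF1 partner protein. Reactions ran in HEPES–potassium acetate buffer at 33 °C for 0–8 or 0–960 min. Uncleaved targets were sequenced and normalised to depth and to weakly complementary targets, three trials were pooled, and k3 was capped at 0.0001 min^-1. The pre-steady-state cleavage rate was obtained by fitting a burst-and-steady-state model.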

The subject of experiment [2] is EfPiwi piRISC loaded with L1MC piRNA (26 nt). Nature of the experiment: pre-steady-state target cleavage rate (min^-1); auxiliary factor: 500 nM Ephydatia muelleri Gtsf1; guide: L1MC piRNA 5'p-UAACUAAAUACUAUGCAAGCUGUAGG; MIWI and MILI are mouse PIWI proteins and EfPiwi is from a freshwater sponge; tags in brackets are library labels; higher = faster piRNA-guided slicing of the target. Summed up:
as §1

Where [3] appears, read: auxiliary factor: 500 nM mouse GTSF1.
Where [4] appears, read: auxiliary factor: none (no GTSF1).

± gives the standard deviation.

Turning to UCCUGCUUCAGCAUGCAUAGUAUUUAGUUA, the “pre-steady-state target cleavage rate” value in experiment [1] (setting [3]) came to 0.291 ± 0.015; in experiment [1] (setting [4]), 0.0121 ± 0.0034; in experiment [2] it was 0.0186 ± 0.0047.
As to UCCUGCUAAGCUUGCAUAGUAUUUAGUUA, the “pre-steady-state target cleavage rate” value came to 0.182 ± 0.018 in experiment [1] (setting [3]), 0.00403 ± 0.0019 in experiment [1] (setting [4]) and 0.00771 ± 0.0024 in experiment [2].
For UCCUGGUACAGCUUGCUUAGUAUUUAGUUA, the “pre-steady-state target cleavage rate” value came out at 0.219 ± 0.024 in experiment [1] (setting [3]), 0.00964 ± 0.0022 in experiment [1] (setting [4]) and 0.0165 ± 0.0049 in experiment [2].
Consider UCCUGCAACAGCUUGGAUAGUAUUUAGUUA, for which the “pre-steady-state target cleavage rate” value stood at 0.251 ± 0.011 in experiment [1] (setting [3]), 0.00806 ± 0.0021 in experiment [1] (setting [4]) and 0.0256 ± 0.0066 in experiment [2].
In the same order, the values of UCCUGGAACAGCUUGCUUACUAUUUAGUUA are 0.0834 ± 0.011, 0.0029 ± 0.0024 and 0.00758 ± 0.0029.
The matching figures for UCCUGGAUGAGCUUGCUUAGUAUUUAGUAA: 0.155 ± 0.022, 0.00595 ± 0.0027 and 0.00265 ± 0.0025.
Regarding UCCUGCUUCAGCUUGCAUUGUAUUUAGUUA, the “pre-steady-state target cleavage rate” value in experiment [1] (setting [3]) worked out at 0.218 ± 0.013; in experiment [1] (setting [4]) it was 0.0103 ± 0.0023; in experiment [2] it was 0.0233 ± 0.0065.
The matching figures for UCCUGCUUCAGCUUGCAUAGUAUUAAGUUA: 0.13 ± 0.02, 0.00279 ± 0.0026 and 0.00492 ± 0.0016.
For UCCUCGUACAGCUUGCAUACUAUUUAGUUA, the “pre-steady-state target cleavage rate” value in experiment [1] (setting [3]) came to 0.0786 ± 0.011; in experiment [1] (setting [4]), 0.00274 ± 0.0022; in experiment [2], 0.0224 ± 0.0069.
For the sequence UCCUGGAUCACCUUGCAUAGUAUUAAGUUA, the entries for the “pre-steady-state target cleavage rate” value in experiment [1] (setting [3]), in experiment [1] (setting [4]) and in experiment [2] were 0.201 ± 0.034, 0.00424 ± 0.0023 and 0.00509 ± 0.0039, respectively.
On to UCCUGGAACAGCUUGCAUAGUAUGUAGUUA, for which the “pre-steady-state target cleavage rate” value in experiment [1] (setting [3]) amounted to 0.206 ± 0.034; in experiment [1] (setting [4]), 0.00343 ± 0.003; in experiment [2], 0.00302 ± 0.0021.
UCCUGCUACAGCUUGCAUACUAUUUAGUUA: the “pre-steady-state target cleavage rate” value in experiment [1] (setting [3]) was determined as 0.0775 ± 0.012; in experiment [1] (setting [4]), 0.0046 ± 0.0019; in experiment [2] it was 0.00755 ± 0.0026.
Turning to UCCUGGAUGAGCUUGCAUAGUAUUUAGUGUA, the “pre-steady-state target cleavage rate” value in experiment [1] (setting [3]) was found to be 0.261 ± 0.041; in experiment [1] (setting [4]), 0.00591 ± 0.0031; in experiment [2], 0.00866 ± 0.0031.
UCCUGCUACAGCUUGCAAAGUAUUAAGUUA: the “pre-steady-state target cleavage rate” value in experiment [1] (setting [3]) stood at 0.146 ± 0.019; in experiment [1] (setting [4]) it was 0.00367 ± 0.0025; in experiment [2] it was 0.00445 ± 0.0021.
The matching figures for UCCUGGUACAGCUUGAAUAGUAUUUAGUUA: 0.302 ± 0.055, 0.00915 ± 0.0046 and 0.0053 ± 0.0028.
In the same order, the values of UCCUGGUUCAGCUUGCAUAGUAUUUAGUUA are 0.23 ± 0.022, 0.0108 ± 0.0032 and 0.0765 ± 0.018.
Turning to UCCUCCUACACGUUGCAUAGUAUUUAGUAA, the entries for the “pre-steady-state target cleavage rate” value in experiment [1] (setting [3]), in experiment [1] (setting [4]) and in experiment [2] were 0.163 ± 0.022, 0.00299 ± 0.0029 and 0.00566 ± 0.0027, respectively.
The matching figures for UCCUCCUACAGCUUGGAUUGUAUUUAGUUA: 0.165 ± 0.015, 0.00457 ± 0.002 and 0.0225 ± 0.0082.
As to UCCUCCUACAGCUUGCACAGUAUUUAGUUA, the results for the “pre-steady-state target cleavage rate” value in experiment [1] (setting [3]), in experiment [1] (setting [4]) and in experiment [2] were 0.19 ± 0.017, 0.00767 ± 0.0021 and 0.0475 ± 0.013, respectively.
In the same order, the values of UCCUGCUUCAGCUUGCAUAGUAUUUUGUUA are 0.144 ± 0.025, 0.00322 ± 0.0024 and 0.00635 ± 0.0022.
With UCCUGGAUCUGCUUGCAAAGUAUUUAGUUA, the “pre-steady-state target cleavage rate” value in experiment [1] (setting [3]) amounted to 0.0598 ± 0.013; in experiment [1] (setting [4]), 0.0085 ± 0.0023; in experiment [2], 0.0405 ± 0.011.
In the same order, the values of UCCUGCUACAGCUUGUAUAGUAUUUAGUUA are 0.255 ± 0.015, 0.00693 ± 0.0021 and 0.029 ± 0.0067.
With UCCUCCUACAGCUUGCAUAGUAUUUAGUAUA, the “pre-steady-state target cleavage rate” value in experiment [1] (setting [3]) was 0.258 ± 0.028; in experiment [1] (setting [4]), 0.00757 ± 0.0027; in experiment [2] it was 0.00856 ± 0.0035.
UCCUCCUACAGCUUUCAUAGUAUUUAGUUA: the figures for the “pre-steady-state target cleavage rate” value in experiment [1] (setting [3]), in experiment [1] (setting [4]) and in experiment [2] were 0.213 ± 0.017, 0.00664 ± 0.002 and 0.00691 ± 0.0022, respectively.
The matching figures for UCCUGGAACAGGUAGCAUAGUAUUUAGUUA: 0.209 ± 0.016, 0.00531 ± 0.0016 and 0.00892 ± 0.0028.
In the same order, the values of UCCUGGAUCAGCUUUGCAUAGUAUUUAGUUA are 0.297 ± 0.016, 0.0075 ± 0.0028 and 0.103 ± 0.023.
The matching figures for UCCUGGAUGAUCUUGCAUAGUAUUUAGUUA: 0.145 ± 0.016, 0.00813 ± 0.003 and 0.0779 ± 0.023.
For UCCUGGUACAGCUUGCAUGGUAUUUAGUUA, the “pre-steady-state target cleavage rate” value in experiment [1] (setting [3]) was found to be 0.298 ± 0.021; in experiment [1] (setting [4]), 0.0136 ± 0.0044; in experiment [2], 0.00828 ± 0.0033.
The matching figures for UCCUGGAUGAGCUUGGAUAGUAUUUAGUUA: 0.163 ± 0.011, 0.00612 ± 0.0024 and 0.0043 ± 0.0033.
In the same order, the values of UCCUCCUACAGCAUGGAUAGUAUUUAGUUA are 0.269 ± 0.014, 0.00942 ± 0.0022 and 0.096 ± 0.023.
In the same order, the values of UCCUGGAUGAGCAUGCAUUGUAUUUAGUUA are 0.0714 ± 0.013, 0.00843 ± 0.003 and 0.00289 ± 0.0022.
As to UCCUGCUACAGCUGCAUAGUAUUUAGUUA, the figures for the “pre-steady-state target cleavage rate” value in experiment [1] (setting [3]), in experiment [1] (setting [4]) and in experiment [2] were 0.271 ± 0.02, 0.00665 ± 0.0026 and 0.0102 ± 0.0026, respectively.
The matching figures for UCCUCCUACAGCAUGCAUAGUAAUUAGUUA: 0.251 ± 0.024, 0.00544 ± 0.0019 and 0.0115 ± 0.0038.
For the sequence UCCUGCUACAGCUUGCAGAGUAUUUAGUUA, the “pre-steady-state target cleavage rate” value in experiment [1] (setting [3]) was found to be 0.27 ± 0.028; in experiment [1] (setting [4]) it was 0.00514 ± 0.002; in experiment [2], 0.006 ± 0.0022.
For UCCUGGAUCAGCUUGCAUAGUAUUUAGAUA, the “pre-steady-state target cleavage rate” value in experiment [1] (setting [3]) was 0.114 ± 0.013; in experiment [1] (setting [4]) it was 0.00393 ± 0.0016; in experiment [2], 0.00499 ± 0.0022.
In the same order, the values of UCCUGGAACAGCAUUGCAUAGUAUUUAGUUA are 0.233 ± 0.024, 0.00862 ± 0.0022 and 0.015 ± 0.0044.
In the same order, the values of UCCUGGUACAGCUAGCAUAGUAAUUAGUUA are 0.236 ± 0.041, 0.00483 ± 0.0027 and 0.00407 ± 0.0023.
Consider UCCUGGAUGUGCUUGCACAGUAUUUAGUUA, for which the “pre-steady-state target cleavage rate” value came out at 0.13 ± 0.01 in experiment [1] (setting [3]), 0.00631 ± 0.0022 in experiment [1] (setting [4]) and 0.00686 ± 0.0028 in experiment [2].
The matching figures for “UCCUGGAUGAGCUUGCAUAGUAUUUAGUUA [g2:g21:cont:t1A]”: 0.244 ± 0.014, 0.0101 ± 0.0024 and 0.0338 ± 0.0087.
For the sequence UCCUGGAUGUGCUUGCAUAGUAUUUAGUCA, the “pre-steady-state target cleavage rate” value in experiment [1] (setting [3]) came out at 0.117 ± 0.018; in experiment [1] (setting [4]), 0.00487 ± 0.0035; in experiment [2] it was 0.00263 ± 0.0019.
The matching figures for UCCUGGAUGUGCUUGCAUAGUUUUUAGUUA: 0.0127 ± 0.0066, 0.00796 ± 0.0026 and 0.00538 ± 0.0024.
In the same order, the values of UCCUCCUACAGCUUGCAUGGUAUUUAGUUA are 0.413 ± 0.019, 0.00982 ± 0.003 and 0.0681 ± 0.02.
For UCCUGCUACAGCUUGCAUAGUACUUAGUUA, the “pre-steady-state target cleavage rate” value is 0.233 ± 0.026 in experiment [1] (setting [3]), 0.00719 ± 0.0026 in experiment [1] (setting [4]) and 0.00608 ± 0.0018 in experiment [2].
Take UCCUGCUACAGCUUGCUUAGUAAUUAGUUA: the “pre-steady-state target cleavage rate” value in experiment [1] (setting [3]) came to 0.18 ± 0.018; in experiment [1] (setting [4]), 0.00332 ± 0.0026; in experiment [2] it was 0.0139 ± 0.0051.
In the same order, the values of UCCUCCUACAGCAUGCAUACUAUUUAGUUA are 0.0758 ± 0.011, 0.00328 ± 0.0022 and 0.00724 ± 0.0028.
As to UCCUGCUACAGCUUGCAUAGUAUCUAGUUA, the “pre-steady-state target cleavage rate” value is 0.265 ± 0.033 in experiment [1] (setting [3]), 0.00553 ± 0.0025 in experiment [1] (setting [4]) and 0.00723 ± 0.0019 in experiment [2].
